Compound activity from PubChem.
hcDAF12 agonist: H. contortus DAF-12 nuclear receptor activators, primary screen, cell-based, luminescence, HEK293, lit1-tk-luc reporter. 370,000 tested, 1.4% active. HEK293 hcDAF-12 lit1-tk-luc reporter; 0% DMSO, 100% Δ7-dafachronic acid. activation, % at 6.8 µM;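 active = activation above the mean of all tested compounds plus 3 SD, cut at about 5.5% in these data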;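 note: 100% = response to 3 µM Δ7-dafachronic acid high control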
hgDAF12 agonist: H. glycines DAF-12 receptor agonists, primary screen, cell-based, luminescence, HEK293, GAL4 fusion, UAS-luciferase; activation, % at 6.8 µM; HEK293 GAL4-hgDAF12 UAS-luciferase reporter, agonist luminescence; normalized to butyrate control; 370,000 tested, 1.8% active; Nuclear hormone receptor DAF-12 (Heterodera glycines), GAL4 fusion;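 active = activation above a cutoff set at the mean of all screened compounds plus 3 SD, cut at about 10% in these data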;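 note: 0% = DMSO wells and 100% = sodium butyrate wells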
DAX1 inh-1: DAX1 (NR0B1) inhibitors on StAR promoter, primary screen, cell-based, luminescence, SF-1 (NR5A1), full-length DAX-1; inhibition, % at 6.8 µM; AID 652010, 2013; 370,000 tested, 1.1% active; HEK293T StAR-luciferase reporter, SF-1/DAX-1 repression relief;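 active = inhibition above the mean over all tested compounds plus 3 SD, cut at about 3.6% in these data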;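 note: 0% = DAX-1 cells with DMSO and 100% = cells lacking DAX-1 with DMSO; higher inhibition means more luminescence from relief of DAX-1 repression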
DAX1 inh-2: DAX1 (NR0B1) inhibitors, primary screen, cell-based, HEK293, Gal4-DAX1, luciferase luminescence | HEK293 Gal4-DAX1 luciferase reporter | inhibition, % at 6.75 µM | 340,000 tested, 0.99% active;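 active = inhibition above the mean over all tested compounds plus 3 SD, cut at about 4.2% in these data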;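 note: 0% = DAX1-transfected cells with DMSO and 100% = empty-vector control cells with DMSO; inhibition shows as a rise in luminescence from relieved DAX1 repression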
Target sequence (P51843 207-470 limits assumed): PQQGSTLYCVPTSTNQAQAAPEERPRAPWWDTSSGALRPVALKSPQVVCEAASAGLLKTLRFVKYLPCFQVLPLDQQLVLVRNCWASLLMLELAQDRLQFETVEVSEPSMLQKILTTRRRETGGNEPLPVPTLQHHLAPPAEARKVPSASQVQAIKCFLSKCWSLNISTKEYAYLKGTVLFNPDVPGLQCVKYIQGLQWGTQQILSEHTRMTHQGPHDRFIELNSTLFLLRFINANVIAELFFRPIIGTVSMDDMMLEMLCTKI
ssDAF12 agonist: S. stercoralis DAF-12 nuclear receptor activators, primary screen, cell-based, luminescence, HEK293, GRIP1 co-expression, lit1-tk-luc; activation, % at 6.8 µM; HEK293 ssDAF-12/GRIP1 lit1-tk-luc reporter; % of 3 µM dafachronic acid response; 370,000 tested, 1% active;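 active = activation above the mean over all tested compounds plus 3 SD, cut at about 0.9% in these data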;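 note: 0% = DMSO-only wells and 100% = 3 µM delta7-dafachronic acid wells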
SMARCA2 act: SMARCA2 (BRM) function activators, primary screen, cell-based, luminescence, high throughput | MG213 cells, MMTV-luciferase reporter, dexamethasone, overnight | activation, % at 9.1 µM | 370,000 tested, 1% active | AID 652017, 2013; in the data active = activation above about 7.8%;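 note: 0% = vehicle wells and 100% = reference activator wells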
hgDAF12 conf: H. glycines DAF-12 receptor agonists, confirmation, cell-based, luminescence, HEK293, GAL4-LBD fusion; shares compounds with hgDAF12 agonist; HEK293 GAL4-hgDAF12 luciferase reporter, agonist mode; percent of butyrate response; activation, % at 6.8 µM; 3,300 tested, 80% active; AID 743050, 2013;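 active = mean activation over triplicate wells above the hit cutoff derived from the earlier primary screen, cut at about 11% in these data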;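 note: 0% = DMSO low control and 100% = 2 mM sodium butyrate high control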
LXR ag 2: LXR agonists, Gal4 luciferase reporter, confirmation, counter-screen for hgDAF-12 agonist project, cell-based, luminescence, HEK293, H. glycines campaign. 24 h. shares compounds with hgDAF12 agonist. activation, % at 6.8 µM. 3,300 tested, under 10 active;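 active = mean activation of the triplicate above a set limit carried over from the primary screen, none filed active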
Active calls of the source: *; x = no result given. Sampled rows, rich in hits. Any-hit rate of the full collection: about 4.8%.

SMILES	hcDAF12 agonist	hgDAF12 agonist	DAX1 inh-1	DAX1 inh-2	ssDAF12 agonist	SMARCA2 act	hgDAF12 conf	LXR ag 2
Cc1ccccc1NC(=S)N/N=C/c1ccc(O)cc1O	4	20*	1	4	0	3	7	0
COc1cccc(NC(=O)Nc2ccc3nsnc3c2)c1	1	14*	2	2	0	-1	11*	1
COc1ccc(/C=N/NC(=O)CCC(=O)Nc2ccccc2)cc1OC	0	2	0	1	-1	-1	x	x
CC(=Nc1ccc(Br)cc1)c1sc2ccccc2c1O	6.0*	13*	2	4	0	2	21*	1
C=C(C)CN(CC)C(=O)CCc1nnc(CCCc2ccccc2)o1	4	17*	1	2	0	2	12*	0
O=C1NCCCC1C(=O)N1CCCCC1 (stereo not given)	-1	1	0	3	-1	-1	x	x
CCCN1C(=O)c2cc(C(=O)NC3CCCCCC3)ccc2C1O (stereo not given)	3	18*	3.8*	2	0	3	14*	1
O=C(NCCSc1ccccc1)c1ccccc1F	5.8*	13*	2	3	-1	2	13*	1
C/C(=N\Nc1nncc2ccccc12)c1cccc(OC(F)F)c1	6.1*	18*	2	-2	1	4	20*	1
COc1ccc(C2c3c(ncn(CCCN4CCOCC4)c3=N)Oc3ccc4ccccc4c32)cc1OC (stereo not given)	-2	-2	0	4	-2	3	x	x
CCCn1nc(NC(=O)COC)c2cc3cccc(C)c3nc21	-1	14*	0	0	-1	4	1	0
N#C/C(=C\c1ccncc1)c1nc2ccccc2o1	4	4	0	x	0	0	x	x
CN(C)c1ccc(/C=C2\CCCCC2=O)cc1	5	18*	4	4	0	4	14*	1
O=C(CSCc1ccccc1)NNC(=S)Nc1cccc(Cl)c1Cl	0	-1	0	0	-1	0	x	x
O=C(N/N=C/c1ccc(Br)cc1)c1ccc(Br)o1	4	14*	3	3	0	3	15*	1
Cc1ccc(S(=O)(=O)N(C)c2ccc(OC(=O)CN3C(=O)NC(C)(c4ccccc4)C3=O)cc2)cc1C (stereo not given)	-1	2	-1	0	-1	-2	x	x
Cc1cc(C(=O)CSc2nc3ccc(Cl)cc3[nH]2)c(C)n1C	1	-2	0	0	-1	-2	x	x
Cn1cc(Br)c(C(=O)NNC(=O)c2ccc(Br)cc2)n1	0	14*	2	1	-1	4	4	0
COc1ccccc1N1CCN(C(=O)c2cc3ccccc3[nH]2)CC1	0	-1	2	-2	-1	-2	x	x
CC(C)NC(=O)C1C(c2ccccc2)=Nc2ccccc2N1C(=O)c1cc(Cl)cc(Cl)c1 (stereo not given)	0	0	0	x	0	-1	x	x
COc1ccccc1C(=O)Nc1ccc2oc(-c3ccc(F)cc3)nc2c1	0	-1	0	1	-1	1	x	x
Cc1cc(CN(C)C(=O)CCc2nnc(Cc3cccc(C(F)(F)F)c3)o2)on1	2	6	1	3	0	7	x	x
CCOC(=O)C1(Cc2ccccc2Cl)CCN(C(=O)c2cnccn2)CC1	1	16*	2	2	0	5	11*	0
COC(=O)N1N=C(c2ccc(Br)cc2)CC1(O)C(F)(F)F (stereo not given)	1	14*	3	0	1.6*	4	11*	0
CCN(C(=O)CSc1nnc(-c2cccc(F)c2)n1N)c1c(N)n(Cc2ccccc2)c(=O)[nH]c1=O	-1	19*	0	2	-1	-1	-1	0
SMILES	hcDAF12 agonist	hgDAF12 agonist	DAX1 inh-1	DAX1 inh-2	ssDAF12 agonist	SMARCA2 act	hgDAF12 conf	LXR ag 2
Nc1ccccc1N=Cc1ccc(-c2cccc(Cl)c2)o1	3	22*	2	3	1.3*	-2	15*	0
CC(C)c1nc(SCC(=O)N2CCOCC2)c2c(=O)n(C)c(=O)n(C)c2n1	-1	2	0	1	0	-2	x	x
CCOC(=O)c1c(C)c(C(=O)NCCCOC)c(C)n1C	-2	7	-1	0	-1	-1	x	x
CC(=O)Nc1ccc(C(=O)OCc2ccc(F)cc2)cc1	-1	2	-1	-1	-2	-1	x	x
O=C(Nc1nccs1)c1ccc(-c2ccc(F)cc2)o1	2	17*	3	1	1	3	14*	1
COc1ccc(/C=C/c2nnc(NC(C)=O)s2)cc1	5	14*	3	2	0	5	16*	1
CCn1c(CNC(=O)C2CCCCC2)cc2ccccc21	4	0	0	0	0	-2	x	x
COc1cccc(C2CC(c3ccccc3)Nc3ncnn32)c1 (stereo not given)	2	2	0	0	-1	4	x	x
O=C(CSc1nnc2ccccn12)N1CCc2ccccc2C1	1	4	1	1	0	5	x	x
COc1ccc(C(=O)NCc2ccc(-c3nc4ccccc4s3)cc2)cc1	-1	7	0	-1	-1	1	x	x
COc1cccc(C(=O)NC(=S)Nc2ccc(N(C)C)cc2)c1	0	18*	1	0	-1	3	12*	0
CCOC(=O)CSc1nc2cc3c(cc2cc1C#N)OCCO3	4	17*	3	12*	0	3	12*	1
O=[N+]([O-])c1ccc(SCCc2ccncc2)cc1	-2	0	-1	2	-1	-1	x	x
CCc1ccc(/C=N\NC(=O)c2ccc(Br)o2)s1	3	15*	3	2	0	7	13*	0
COc1cccc(/C=C/C(=O)Nc2cccc(C(C)=O)c2)c1OC	0	10	1	0	-1	1	x	x
Cc1cc(C(=O)CSc2nn(-c3ccccc3)c(=S)s2)c(C)n1Cc1ccco1	-2	-5	-1	-3	-2	-3	x	x
